Experiments:
Test in all cases: log2 ratio of Biotin-Ahx-Ub-VS probe labelling (fragment/DMSO); higher = less target engagement (more negative = stronger competition), active = hit call of the paper (q ≤ 0.05, log2 ratio ≤ -1)
Conditions in all cases: compound concentration: 200 uM; treatment time: 3 h
[1] = target: USP34 (UniProt Q70CQ2)
Summary of the method: (§1)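 Global-median-normalised Spectronaut label-free quantities were compared by unpaired t-test, and values are average log2 ratios of fragment over vehicle. Only proteins with ≥2 unique peptides were used. HEK293T lysate (495 µg per sample) was treated in triplicate with fragment at 200 µM or vehicle for 3 h and then with Biotin-Ahx-Ub-VS at 0.5 µM final for 1 h. Labelled DUBs were then NeutrAvidin-enriched, digested with LysC and trypsin, and run by diaPASEF LC-MS/MS.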

[2] = target: T1, USP36 (UniProt Q9P275)
T1 sequence (whole entry): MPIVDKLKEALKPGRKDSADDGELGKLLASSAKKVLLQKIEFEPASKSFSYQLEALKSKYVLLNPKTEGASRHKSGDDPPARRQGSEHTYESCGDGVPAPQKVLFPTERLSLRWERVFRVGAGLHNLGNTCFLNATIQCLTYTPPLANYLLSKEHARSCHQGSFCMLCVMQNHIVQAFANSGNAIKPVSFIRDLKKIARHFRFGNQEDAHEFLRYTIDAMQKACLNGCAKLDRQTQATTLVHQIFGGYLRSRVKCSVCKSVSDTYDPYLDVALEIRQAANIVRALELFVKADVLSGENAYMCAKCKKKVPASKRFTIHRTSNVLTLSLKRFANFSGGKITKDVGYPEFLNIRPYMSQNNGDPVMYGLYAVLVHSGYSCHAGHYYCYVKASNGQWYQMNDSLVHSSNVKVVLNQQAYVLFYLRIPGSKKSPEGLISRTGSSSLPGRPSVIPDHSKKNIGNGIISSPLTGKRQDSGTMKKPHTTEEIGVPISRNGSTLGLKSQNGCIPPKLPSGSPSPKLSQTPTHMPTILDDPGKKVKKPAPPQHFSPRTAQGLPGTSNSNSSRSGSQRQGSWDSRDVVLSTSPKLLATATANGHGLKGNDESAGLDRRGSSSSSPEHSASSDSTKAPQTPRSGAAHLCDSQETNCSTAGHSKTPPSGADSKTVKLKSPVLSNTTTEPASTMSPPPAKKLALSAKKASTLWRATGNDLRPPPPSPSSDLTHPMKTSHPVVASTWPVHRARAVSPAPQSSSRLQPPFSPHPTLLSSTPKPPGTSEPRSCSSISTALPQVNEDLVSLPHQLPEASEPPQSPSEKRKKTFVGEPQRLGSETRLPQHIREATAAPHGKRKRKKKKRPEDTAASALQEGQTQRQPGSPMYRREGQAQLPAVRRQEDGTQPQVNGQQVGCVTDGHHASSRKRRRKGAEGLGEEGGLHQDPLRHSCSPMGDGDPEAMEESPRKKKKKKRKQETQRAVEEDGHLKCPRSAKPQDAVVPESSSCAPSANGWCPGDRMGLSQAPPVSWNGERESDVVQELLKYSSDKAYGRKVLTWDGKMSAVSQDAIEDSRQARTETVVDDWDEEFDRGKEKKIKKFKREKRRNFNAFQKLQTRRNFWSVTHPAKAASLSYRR
Summary of the method: as §1

[3] = target: T2, USP38 (UniProt Q8NB14)
T2 sequence (whole entry): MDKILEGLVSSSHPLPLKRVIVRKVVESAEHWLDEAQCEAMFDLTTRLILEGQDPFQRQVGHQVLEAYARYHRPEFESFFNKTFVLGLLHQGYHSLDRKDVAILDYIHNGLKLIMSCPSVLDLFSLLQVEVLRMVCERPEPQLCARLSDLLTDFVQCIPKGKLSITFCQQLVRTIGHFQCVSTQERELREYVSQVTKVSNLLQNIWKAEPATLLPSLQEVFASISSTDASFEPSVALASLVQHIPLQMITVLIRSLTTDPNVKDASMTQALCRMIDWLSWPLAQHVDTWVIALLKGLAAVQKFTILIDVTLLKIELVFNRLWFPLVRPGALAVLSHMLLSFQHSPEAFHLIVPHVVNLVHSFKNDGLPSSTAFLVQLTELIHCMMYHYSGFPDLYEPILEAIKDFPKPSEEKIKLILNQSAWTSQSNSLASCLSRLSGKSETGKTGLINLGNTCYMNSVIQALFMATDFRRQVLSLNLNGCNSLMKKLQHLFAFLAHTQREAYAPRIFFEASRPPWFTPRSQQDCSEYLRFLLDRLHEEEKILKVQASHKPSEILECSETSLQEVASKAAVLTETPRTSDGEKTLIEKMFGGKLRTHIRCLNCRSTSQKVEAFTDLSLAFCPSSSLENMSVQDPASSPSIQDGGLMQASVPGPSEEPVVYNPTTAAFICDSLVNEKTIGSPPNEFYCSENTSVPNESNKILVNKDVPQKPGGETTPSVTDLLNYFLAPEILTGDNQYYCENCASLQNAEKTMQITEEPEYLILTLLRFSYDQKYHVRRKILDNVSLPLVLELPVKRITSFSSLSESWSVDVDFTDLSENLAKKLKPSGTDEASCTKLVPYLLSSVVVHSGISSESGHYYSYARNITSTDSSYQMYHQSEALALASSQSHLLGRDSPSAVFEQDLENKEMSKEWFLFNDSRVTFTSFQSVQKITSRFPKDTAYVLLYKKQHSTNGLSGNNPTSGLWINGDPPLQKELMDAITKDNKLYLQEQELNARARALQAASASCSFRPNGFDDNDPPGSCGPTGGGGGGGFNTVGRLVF
Summary of the method: as §1

[4] = target: T3, USP39 (UniProt Q53GS9)
T3 sequence (whole entry): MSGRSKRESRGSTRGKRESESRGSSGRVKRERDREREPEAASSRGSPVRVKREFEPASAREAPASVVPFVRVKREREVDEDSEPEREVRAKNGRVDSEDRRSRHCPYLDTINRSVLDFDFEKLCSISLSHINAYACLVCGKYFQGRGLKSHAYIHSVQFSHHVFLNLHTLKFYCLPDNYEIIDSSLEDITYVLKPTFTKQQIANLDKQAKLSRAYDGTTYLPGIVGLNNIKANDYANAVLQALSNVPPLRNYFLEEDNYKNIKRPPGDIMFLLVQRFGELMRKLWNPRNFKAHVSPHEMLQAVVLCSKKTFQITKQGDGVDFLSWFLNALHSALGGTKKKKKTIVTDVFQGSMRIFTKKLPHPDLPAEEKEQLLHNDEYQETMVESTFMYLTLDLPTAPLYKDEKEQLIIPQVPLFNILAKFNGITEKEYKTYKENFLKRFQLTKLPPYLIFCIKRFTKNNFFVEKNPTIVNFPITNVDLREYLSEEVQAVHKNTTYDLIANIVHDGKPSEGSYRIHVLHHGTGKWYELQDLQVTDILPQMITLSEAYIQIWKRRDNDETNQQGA
Summary of the method: as §1

[5] = target: T4, USP4 (UniProt Q13107)
T4 sequence (whole entry): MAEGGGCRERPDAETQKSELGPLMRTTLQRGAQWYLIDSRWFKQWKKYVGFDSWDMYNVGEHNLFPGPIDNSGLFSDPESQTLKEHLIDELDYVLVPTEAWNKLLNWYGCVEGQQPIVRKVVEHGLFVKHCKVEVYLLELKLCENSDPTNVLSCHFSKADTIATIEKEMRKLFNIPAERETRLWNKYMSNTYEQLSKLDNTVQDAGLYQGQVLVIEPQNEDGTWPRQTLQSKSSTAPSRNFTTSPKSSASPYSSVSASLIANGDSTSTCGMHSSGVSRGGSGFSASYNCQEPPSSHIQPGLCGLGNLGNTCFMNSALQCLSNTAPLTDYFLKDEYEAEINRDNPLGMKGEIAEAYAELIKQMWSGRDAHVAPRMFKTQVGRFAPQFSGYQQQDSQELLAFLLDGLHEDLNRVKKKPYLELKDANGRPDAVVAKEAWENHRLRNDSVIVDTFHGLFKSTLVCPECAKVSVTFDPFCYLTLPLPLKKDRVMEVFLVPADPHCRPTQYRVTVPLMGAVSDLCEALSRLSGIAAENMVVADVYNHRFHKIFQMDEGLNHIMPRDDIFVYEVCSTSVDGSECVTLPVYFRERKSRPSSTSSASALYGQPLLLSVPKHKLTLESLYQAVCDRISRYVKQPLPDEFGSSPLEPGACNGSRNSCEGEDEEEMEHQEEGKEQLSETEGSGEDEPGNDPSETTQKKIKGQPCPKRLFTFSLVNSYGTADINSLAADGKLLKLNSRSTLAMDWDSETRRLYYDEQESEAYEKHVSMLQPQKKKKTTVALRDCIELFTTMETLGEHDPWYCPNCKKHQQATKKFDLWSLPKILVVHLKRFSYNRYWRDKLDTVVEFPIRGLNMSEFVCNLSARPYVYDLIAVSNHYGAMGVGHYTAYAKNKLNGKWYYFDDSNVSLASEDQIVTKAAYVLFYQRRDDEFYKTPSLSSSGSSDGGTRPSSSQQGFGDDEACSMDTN
Summary of the method: as §1

Measured: log2 ratio of Biotin-Ahx-Ub-VS probe labelling

Chain of USP34 (Q70CQ2 whole entry, the tested form may be a part): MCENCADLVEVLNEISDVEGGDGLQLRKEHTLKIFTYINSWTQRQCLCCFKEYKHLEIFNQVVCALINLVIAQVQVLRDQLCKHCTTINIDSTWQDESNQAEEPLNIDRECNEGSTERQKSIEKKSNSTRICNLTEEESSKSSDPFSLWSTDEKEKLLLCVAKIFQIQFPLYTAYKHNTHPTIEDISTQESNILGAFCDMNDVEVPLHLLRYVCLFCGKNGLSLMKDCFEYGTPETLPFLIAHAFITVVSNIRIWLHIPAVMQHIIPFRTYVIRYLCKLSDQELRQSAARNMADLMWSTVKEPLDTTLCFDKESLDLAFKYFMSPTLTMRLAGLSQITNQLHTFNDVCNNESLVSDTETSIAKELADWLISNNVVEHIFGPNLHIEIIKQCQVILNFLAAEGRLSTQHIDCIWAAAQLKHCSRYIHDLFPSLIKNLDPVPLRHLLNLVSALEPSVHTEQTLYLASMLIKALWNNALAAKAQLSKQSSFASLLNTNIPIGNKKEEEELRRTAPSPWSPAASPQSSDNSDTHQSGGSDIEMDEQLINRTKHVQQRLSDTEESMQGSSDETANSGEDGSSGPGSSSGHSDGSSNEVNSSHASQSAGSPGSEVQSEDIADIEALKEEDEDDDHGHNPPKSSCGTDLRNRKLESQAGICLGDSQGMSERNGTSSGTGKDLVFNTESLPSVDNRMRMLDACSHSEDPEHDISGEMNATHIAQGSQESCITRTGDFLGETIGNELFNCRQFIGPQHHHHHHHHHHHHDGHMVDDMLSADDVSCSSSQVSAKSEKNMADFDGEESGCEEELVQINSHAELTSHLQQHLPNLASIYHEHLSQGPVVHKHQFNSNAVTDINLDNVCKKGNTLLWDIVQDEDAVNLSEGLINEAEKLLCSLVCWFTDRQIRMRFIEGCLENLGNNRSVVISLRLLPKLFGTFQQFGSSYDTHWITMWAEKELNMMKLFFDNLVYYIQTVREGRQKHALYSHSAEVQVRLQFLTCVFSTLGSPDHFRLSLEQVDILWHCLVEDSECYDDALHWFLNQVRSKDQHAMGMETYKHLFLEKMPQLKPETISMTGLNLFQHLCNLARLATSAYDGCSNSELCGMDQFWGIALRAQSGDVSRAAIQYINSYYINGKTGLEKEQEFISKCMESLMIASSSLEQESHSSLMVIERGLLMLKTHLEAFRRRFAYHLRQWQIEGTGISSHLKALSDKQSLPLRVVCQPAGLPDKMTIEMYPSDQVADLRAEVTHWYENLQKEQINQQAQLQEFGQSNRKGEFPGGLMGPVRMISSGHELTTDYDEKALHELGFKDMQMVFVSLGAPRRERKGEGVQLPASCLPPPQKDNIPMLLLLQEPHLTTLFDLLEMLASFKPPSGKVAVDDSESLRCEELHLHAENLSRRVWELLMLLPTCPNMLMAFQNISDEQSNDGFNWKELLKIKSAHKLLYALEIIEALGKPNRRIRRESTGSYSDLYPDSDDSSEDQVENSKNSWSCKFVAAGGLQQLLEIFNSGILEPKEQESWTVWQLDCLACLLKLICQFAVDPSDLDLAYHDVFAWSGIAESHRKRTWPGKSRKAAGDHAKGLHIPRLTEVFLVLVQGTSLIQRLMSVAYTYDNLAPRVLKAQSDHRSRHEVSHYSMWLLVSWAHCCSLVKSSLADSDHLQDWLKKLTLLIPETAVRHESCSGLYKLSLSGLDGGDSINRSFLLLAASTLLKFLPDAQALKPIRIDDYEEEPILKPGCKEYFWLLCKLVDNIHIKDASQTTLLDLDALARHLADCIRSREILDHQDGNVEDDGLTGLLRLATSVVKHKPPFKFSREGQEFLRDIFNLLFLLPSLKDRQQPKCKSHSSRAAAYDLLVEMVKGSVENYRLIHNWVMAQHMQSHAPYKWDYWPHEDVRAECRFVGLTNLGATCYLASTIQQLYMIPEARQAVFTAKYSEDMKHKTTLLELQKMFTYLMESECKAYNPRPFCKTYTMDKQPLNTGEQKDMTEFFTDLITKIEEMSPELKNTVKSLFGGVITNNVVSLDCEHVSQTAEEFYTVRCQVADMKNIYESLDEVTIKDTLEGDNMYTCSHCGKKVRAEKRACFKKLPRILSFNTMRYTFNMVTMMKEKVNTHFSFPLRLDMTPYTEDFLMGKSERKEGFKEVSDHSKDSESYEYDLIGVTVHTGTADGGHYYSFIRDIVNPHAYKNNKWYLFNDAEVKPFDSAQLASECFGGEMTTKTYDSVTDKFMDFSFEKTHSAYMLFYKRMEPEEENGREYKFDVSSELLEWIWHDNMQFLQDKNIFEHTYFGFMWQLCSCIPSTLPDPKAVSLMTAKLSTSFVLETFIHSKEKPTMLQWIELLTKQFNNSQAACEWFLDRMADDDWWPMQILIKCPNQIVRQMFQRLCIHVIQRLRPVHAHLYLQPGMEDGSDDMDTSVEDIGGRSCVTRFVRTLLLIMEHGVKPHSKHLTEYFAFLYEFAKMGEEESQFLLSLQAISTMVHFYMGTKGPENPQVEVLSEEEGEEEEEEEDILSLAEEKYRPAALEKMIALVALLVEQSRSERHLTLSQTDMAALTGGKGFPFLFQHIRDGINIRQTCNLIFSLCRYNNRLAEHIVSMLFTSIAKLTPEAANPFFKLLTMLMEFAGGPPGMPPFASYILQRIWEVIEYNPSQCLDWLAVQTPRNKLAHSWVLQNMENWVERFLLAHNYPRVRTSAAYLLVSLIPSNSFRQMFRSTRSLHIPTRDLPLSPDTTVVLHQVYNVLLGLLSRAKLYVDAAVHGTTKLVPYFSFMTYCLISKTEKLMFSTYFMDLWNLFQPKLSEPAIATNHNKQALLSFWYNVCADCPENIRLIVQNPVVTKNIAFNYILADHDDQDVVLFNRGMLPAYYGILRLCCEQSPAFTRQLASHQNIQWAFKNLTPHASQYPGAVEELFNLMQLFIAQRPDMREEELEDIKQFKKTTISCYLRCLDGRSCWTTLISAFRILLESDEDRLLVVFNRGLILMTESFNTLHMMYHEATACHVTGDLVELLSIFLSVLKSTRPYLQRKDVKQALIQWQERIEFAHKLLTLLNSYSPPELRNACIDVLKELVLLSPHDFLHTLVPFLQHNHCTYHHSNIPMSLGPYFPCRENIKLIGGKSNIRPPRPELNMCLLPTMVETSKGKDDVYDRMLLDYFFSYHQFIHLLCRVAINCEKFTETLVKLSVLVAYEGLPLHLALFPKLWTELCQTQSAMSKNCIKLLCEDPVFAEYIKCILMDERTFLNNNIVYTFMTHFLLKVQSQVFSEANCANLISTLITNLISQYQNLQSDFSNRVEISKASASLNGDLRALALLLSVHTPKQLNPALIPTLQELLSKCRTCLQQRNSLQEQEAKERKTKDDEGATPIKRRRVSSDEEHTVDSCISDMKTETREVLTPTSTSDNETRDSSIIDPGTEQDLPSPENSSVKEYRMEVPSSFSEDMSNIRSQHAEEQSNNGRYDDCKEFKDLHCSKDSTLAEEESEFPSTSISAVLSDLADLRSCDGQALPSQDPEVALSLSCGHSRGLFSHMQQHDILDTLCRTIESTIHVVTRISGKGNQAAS

NC(=O)C1CCCN(C(=O)CCl)C1 (stereo not given)
inactive: [1] -0.00128 | [2] 0.0237 | [3] -0.242 | [4] -0.334 | [5] -0.0203

Reference: the supplement of paper PMC11732987, “Enantioselective OTUD7B fragment discovery through chemoproteomics screening and high-throughput optimisation” (Communications Chemistry, 2025)
